Measurements from PubChem BioAssay (Tox21).
Inconclusive results are not listed. Activity calls are given as the source filed them. Unless noted, calls come from the whole dose curve; as a rule, active = well fitted curve in the direction sought with a large enough effect in the repeat runs; inconclusive = weak or mixed curves; inactive = no such curve, though single readings can be large; an effect the other way counts as inactive or inconclusive.

Columns and labels:
[1] = qHTS assay to identify small molecule antagonists of the estrogen related receptor (ERR) signaling pathway from Tox21 library - cell viability counter screen (AID 1224834); note: nearly all actives have a fitted effect of over 30% in size; note: potency is the fitted concentration of half-maximal effect
Summary of the method: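 Counter screen run in ERR cells (2,000 cells/well): cells pre-incubated 6 h, then treated with compounds for 17.5 h at 37 C. Fluorescence was read 30 min after CellTiter-Fluor addition.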

[2] = biological target: Luciferin 4-monooxygenase (Photinus pyralis) (UniProt P08659); assay: qHTS assay to identify small molecule inhibitors of firefly luciferase (AID 1224835); note: nearly all actives have a fitted effect of over 25% in size
Summary of the method: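 Inhibition of purified Photinus luciferase is measured by luminescence. Substrate levels (D-luciferin, ATP) sit at their KM values. Each compound is tested in a concentration series.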

[3] = qHTS assay to identify small molecule agonists of the constitutive androstane receptor (CAR) signaling pathway - cell viability counter screen (AID 1224836); note: nearly all actives have a fitted effect of over 45% in size; note: potency is the fitted concentration of half-maximal effect
Summary of the method: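 HepG2-CYP2B6-hCAR, 2500 cells/well, 4 h pre-incubation; cpd 15 conc + PK11195 0.75 uM final; 23 h, 37 C/5% CO2; CellTiter-Fluor, fluorescence.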

[4] = qHTS assay to identify small molecule antagonists of the constitutive androstane receptor (CAR) signaling pathway - cell viability counter screen (AID 1224837); note: nearly all actives have a fitted effect of over 45% in size; note: potency is the fitted concentration of half-maximal effect
Summary of the method: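 CITCO at 50 nM final was added alongside compounds (15 concentrations) to double-stable hCAR/CYP2B6-2.2kb HepG2 cells. Following 23 hr at 37 C, cell viability was quantified by CellTiter-Fluor fluorescence intensity.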

[5] = qHTS assay to identify small molecule antagonists of the estrogen related receptor signaling pathway with the pleiotropic PPARgamma coactivator (PGC) from Tox21 10K library - cell viability counter screen (AID 1224840; active = well fitted cell-killing curve with a large enough effect in the repeat runs, not every such curve was filed as active; note: nearly all actives have a fitted effect of over 40% in size; note: potency is the fitted concentration of half-maximal effect)
Summary of the method: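 Readout: fluorescence intensity from CellTiter-Fluor after 30 min at 37 C/5% CO2. Preceded by 17.5 h treatment of PGC/ERR cells with DMSO-dissolved compounds, added 6 h post-seeding.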

[6] = qHTS assay to identify small molecule antagonists of the estrogen related receptor signaling pathway with the pleiotropic PPARgamma coactivator (PGC) from Tox21 10K library (AID 1224841; call rule not given here; note: actives are mostly falling curves and most rising ones were filed inactive; nearly all actives have a fitted effect of over 50% in size; note: potency is the fitted concentration of half-maximal effect)
Summary of the method: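 One-Glo luminescence, measured after half an hour at room temperature, quantified reporter output of PGC/ERR cells. These had been plated at 2,000 per well, incubated 6 h, dosed with compounds in DMSO, then kept 18 h at 37 C.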

[7] = qHTS assay to identify small molecule agonists of the estrogen related receptor signaling pathway with the pleiotropic PPARgamma coactivator (PGC) from Tox21 10K library (AID 1224842); note: nearly all actives have a fitted effect of over 15% in size
Summary of the method: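 Luminescence from One-Glo (30 min, room temperature) measured after PGC/ERR cells had 18 h at 37 C with pinned compound (23 nL in DMSO). Cells had been seeded at 2,000 per well and pre-incubated 6 h.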

[8] = biological target: Thyrotropin receptor (Homo sapiens) (UniProt P16473); assay: qHTS assay to identify small molecule agonists of the thyroid stimulating hormone receptor (TSHR) signaling pathway (AID 1224843; calls by dose curve; note: nearly all actives have a fitted effect of over 45% in size)
Summary of the method: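 A cell-based cAMP HTRF format was run in TSHR-transfected HEK293 cells, 800 per well. Treatment: 30 min, room temperature. Detection: 1 h with labelled cAMP and anti-cAMP cryptate. Concentration-response over 15 points, three replicates.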

[9] = qHTS assay to identify small molecule agonists of the hypoxia (HIF-1) signaling pathway - cell viability counter screen (AID 1224844; calls by dose curve; note: nearly all actives have a fitted effect of over 50% in size; note: potency is the fitted concentration of half-maximal effect)
Summary of the method: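 In this counter screen, HRE-bla ME-180 cell viability after 17 hrs of compound exposure at 37C was read by CellTiter-Glo luminescence, multiplexed with the beta-lactamase reporter measurement.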

[10] = qHTS assay to identify small molecule agonists of H2AX (AID 1224845; active = well fitted activation curve with a large enough effect in the signal ratio in the repeat runs, not every such curve was filed as active; the % refers to the signal ratio)
Summary of the method: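 Phospho-H2AX Ser139 measured by HTRF (ex 320 nm; em 665 and 620 nm) after 24 hr antibody incubation. Compounds, 15 concentrations, 0.76% DMSO, were applied to CHO-K1 cells for 3hr at 37C before lysis.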

[11] = qHTS assay to identify small molecule agonists of the hypoxia (HIF-1) signaling pathway (AID 1224846; active = well fitted activation curve with a large enough effect in the signal ratio in the repeat runs, not every such curve was filed as active; the % refers to the signal ratio)
Summary of the method: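 ME-180 HRE-bla reporter cells; compounds in DMSO, 17 h at 37C; read-out beta-lactamase via CCF4-AM FRET.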

[12] = qHTS assay to identify small molecule agonists of H2AX - cell viability counter screen (AID 1224847; calls by dose curve;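 note: wild-type CHO-K1 cells; top concentration of the series differs between compounds; nearly all actives have a fitted effect of over 30% in size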)
Summary of the method: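 Cells plated first: CHO-K1, 1000 per well in 10% FBS medium, incubated overnight at 37C. Then 15-point compound titration added (final DMSO 0.76%) for 3 hr. Finally CellTiter-Glo added and luminescence read.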

[13] = qHTS assay to identify small molecule antagonists of the estrogen related receptor (ERR) signaling pathway from Tox21 library (AID 1224848); note: nearly all actives have a fitted effect of over 50% in size; note: potency is the fitted concentration of half-maximal effect
Summary of the method: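 ERR cell line, 2,000 cells/well. 6 h settle, then compound (DMSO) added; 18 h at 37 C; ONE-Glo luminescence after 30 min RT.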

[14] = qHTS assay to identify small molecule agonists of the estrogen related receptor (ERR) signaling pathway from Tox21 library (AID 1224849; calls by dose curve; note: nearly all actives have a fitted effect of over 15% in size); details: ERR reporter cell line, ONE-Glo luciferase, 18 h; at 92.4 µM (top of the series) unless noted
Summary of the method: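 Luciferase activity in ERR pathway reporter cells served as the agonist readout; exposure lasted 18 h at 37 C, with ONE-Glo detection after 30 min at room temperature.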

[15] = qHTS RealTime-Glo MT Cell Viability Assay in HepG2 cells - 24 hour (AID 1224867); note: nearly all actives have a fitted effect of over 50% in size; note: potency is the fitted concentration of half-maximal effect
Summary of the method: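 Compound treatment began 5 h after plating HepG2 cells (600/well) with NanoLuc luciferase and prosubstrate. Plates stayed at 37 C for 40 h; luminescence was captured at six time points, 0 h through 40 h.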

[16] = qHTS RealTime-Glo MT Cell Viability Assay in HEK293 cells - 32 hour (AID 1224868); note: nearly all actives have a fitted effect of over 50% in size; note: potency is the fitted concentration of half-maximal effect
Summary of the method: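 Quantitative high-throughput screen of the Tox21 10K library in HEK293: cells and RealTime-Glo reagents plated together, compound added at 5 h, luminescence monitored through 40 h at 37 C.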

[17] = A CellTox Green Cytotoxicity Assay to monitor cytotoxicity in HEK293 cells - 0 hour (AID 1224869); note: nearly all actives have a fitted effect of over 50% in size
Summary of the method: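 Real-time, in one plate: 600 HEK293 cells/well with dead-cell DNA dye, pinned compound after 5 h, 37 C incubation over 40 h; viable cells give no appreciable fluorescence.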

[18] = qHTS RealTime-Glo MT Cell Viability Assay in HepG2 cells - 40 hour (AID 1224870); note: nearly all actives have a fitted effect of over 50% in size; note: potency is the fitted concentration of half-maximal effect
Summary of the method: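 Real-time viability: cells seeded at 600 per well together with NanoLuc and cell-permeant prosubstrate, compounds added after 5 h incubation. Luminescence tracked at 0, 8, 16, 24, 32 and 40 h of exposure.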

[19] = biological target: Nuclear receptor subfamily 1 group I member 3 (Homo sapiens) (UniProt Q14994); assay: qHTS assay to identify small molecule agonists of the constitutive androstane receptor (CAR) signaling pathway (AID 1224839); note: nearly all actives have a fitted effect of over 15% in size
Summary of the method: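 HepG2-CYP2B6-hCAR cells, 2500/well, 4 h pre-incubation; compounds 15 conc.; PK11195 0.75 uM final; 24 h, 37 C/5% CO2; ONE-Glo luciferase read.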

[20] = biological target: Nuclear receptor subfamily 1 group I member 3 (Homo sapiens) (UniProt Q14994); assay: qHTS assay to identify small molecule antagonists of the constitutive androstane receptor (CAR) signaling pathway (AID 1224838); note: nearly all actives have a fitted effect of over 40% in size
Summary of the method: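 Inhibition of CITCO-driven (50 nM final) CYP2B6 reporter expression is measured in HepG2 cells stably carrying hCAR. Fifteen compound concentrations are applied for 24 h at 37 C, followed by luciferase luminescence.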
% is set by controls: 0 for no effect and ±100 for the full control effect.

Thyrotropin receptor (Homo sapiens), sequence (P16473 whole entry, looked up): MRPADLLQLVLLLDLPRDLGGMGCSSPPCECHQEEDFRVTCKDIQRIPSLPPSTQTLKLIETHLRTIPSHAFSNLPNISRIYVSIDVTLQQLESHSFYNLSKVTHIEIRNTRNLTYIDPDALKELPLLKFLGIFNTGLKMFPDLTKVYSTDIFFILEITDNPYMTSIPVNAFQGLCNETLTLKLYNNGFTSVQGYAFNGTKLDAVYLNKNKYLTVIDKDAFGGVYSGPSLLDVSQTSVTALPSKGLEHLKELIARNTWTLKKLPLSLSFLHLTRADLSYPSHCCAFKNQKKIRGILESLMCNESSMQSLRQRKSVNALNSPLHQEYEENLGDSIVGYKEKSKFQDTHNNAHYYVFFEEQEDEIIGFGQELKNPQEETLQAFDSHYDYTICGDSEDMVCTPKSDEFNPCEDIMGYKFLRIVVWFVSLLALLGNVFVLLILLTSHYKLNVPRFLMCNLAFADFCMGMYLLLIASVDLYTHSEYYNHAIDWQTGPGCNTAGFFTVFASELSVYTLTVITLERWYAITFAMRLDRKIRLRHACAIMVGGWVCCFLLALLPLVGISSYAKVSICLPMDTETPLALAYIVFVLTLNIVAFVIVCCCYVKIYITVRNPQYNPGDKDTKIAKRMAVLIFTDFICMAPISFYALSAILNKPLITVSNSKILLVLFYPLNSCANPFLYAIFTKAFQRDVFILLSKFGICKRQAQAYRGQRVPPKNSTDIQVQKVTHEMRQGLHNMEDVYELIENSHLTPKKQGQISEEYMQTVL
Nuclear receptor subfamily 1 group I member 3 (Homo sapiens), sequence (Q14994 whole entry, looked up): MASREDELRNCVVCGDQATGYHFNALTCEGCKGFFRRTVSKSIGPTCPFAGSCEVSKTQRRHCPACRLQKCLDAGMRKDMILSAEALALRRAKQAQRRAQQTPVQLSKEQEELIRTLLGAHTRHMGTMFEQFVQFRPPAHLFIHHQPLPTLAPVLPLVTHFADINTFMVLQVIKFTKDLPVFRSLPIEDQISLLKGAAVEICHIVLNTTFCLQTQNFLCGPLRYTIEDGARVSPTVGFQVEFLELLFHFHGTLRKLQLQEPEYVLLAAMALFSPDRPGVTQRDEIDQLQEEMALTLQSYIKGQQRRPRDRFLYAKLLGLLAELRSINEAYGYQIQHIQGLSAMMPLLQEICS
Luciferin 4-monooxygenase (Photinus pyralis), sequence (P08659 whole entry, looked up): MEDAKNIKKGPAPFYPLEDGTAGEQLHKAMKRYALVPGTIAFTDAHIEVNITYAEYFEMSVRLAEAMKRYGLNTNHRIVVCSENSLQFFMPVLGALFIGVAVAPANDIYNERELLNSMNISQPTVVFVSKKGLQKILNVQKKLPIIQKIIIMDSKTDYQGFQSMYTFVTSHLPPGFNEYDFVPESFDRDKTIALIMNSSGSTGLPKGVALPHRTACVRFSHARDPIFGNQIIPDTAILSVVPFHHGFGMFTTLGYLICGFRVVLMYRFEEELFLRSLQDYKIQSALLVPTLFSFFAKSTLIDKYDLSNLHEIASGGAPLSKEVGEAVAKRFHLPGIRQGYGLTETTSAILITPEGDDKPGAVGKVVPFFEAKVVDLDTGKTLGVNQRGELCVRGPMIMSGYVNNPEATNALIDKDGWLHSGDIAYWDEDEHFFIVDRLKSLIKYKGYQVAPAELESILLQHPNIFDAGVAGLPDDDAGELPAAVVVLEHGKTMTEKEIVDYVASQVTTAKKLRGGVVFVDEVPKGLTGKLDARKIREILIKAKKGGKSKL

ClCCOCCOCCCl
inactive: Potency [1] | Potency [2] | Potency [3] | Potency [4] | Potency [5] | Potency [6] | Potency [7] | Potency [8] | Potency [9] | Potency [10] | Potency [11] | Potency [12] | Potency [13] | activity change, positive = activation [14] 2.88% | Potency [15] | Potency [16] | Potency [17] | Potency [18]

CCN(CC)CCNc1ccc(CNC=O)c2sc3ccc(OC)cc3c(=O)c12
inactive: Potency [2] | Potency [6] | Potency [8] | Potency [10] | Potency [11] | Potency [12] | activity change, positive = activation [14] -41.1% | Potency [17]
active: Potency [1] 7.7 µM | Potency [3] 8.63 µM | Potency [4] 8.63 µM | Potency [5] 6.11 µM | Potency [9] 24.5 µM | Potency [13] 2.73 µM | Potency [15] 21.9 µM | Potency [16] 17.4 µM | Potency [18] 17.4 µM

NS(=O)(=O)c1ccc(N2CCCCS2(=O)=O)cc1
inactive: Potency [1] | Potency [2] | Potency [3] | Potency [4] | Potency [19] | Potency [5] | Potency [6] | Potency [7] | Potency [8] | Potency [9] | Potency [10] | Potency [11] | Potency [12] | Potency [13] | activity change, positive = activation [14] 5.22% [at 42.5 µM] | Potency [15] | Potency [16] | Potency [17] | Potency [18]

O=C(O)c1ccc(S(=O)(=O)O)cc1C(=O)O
inactive: Potency [1] | Potency [2] | Potency [3] | Potency [4] | Potency [20] | Potency [5] | Potency [7] | Potency [8] | Potency [9] | Potency [10] | Potency [11] | Potency [12] | Potency [13] | activity change, positive = activation [14] -2.89% | Potency [15] | Potency [17] | Potency [18]

C=C(C)C(=O)OCCO
inactive: Potency [1] | Potency [2] | Potency [3] | Potency [4] | Potency [20] | Potency [8] | Potency [9] | Potency [10] | Potency [11] | Potency [12] | Potency [15] | Potency [16] | Potency [17] | Potency [18]

C[Si](C)(CCCN)O[Si](C)(C)CCCN
inactive: Potency [1] | Potency [2] | Potency [3] | Potency [4] | Potency [20] | Potency [5] | Potency [6] | Potency [8] | Potency [9] | Potency [10] | Potency [11] | Potency [12] | Potency [13] | activity change, positive = activation [14] -0.594% | Potency [15] | Potency [16] | Potency [17] | Potency [18]

C1CCCNCCC1
inactive: Potency [1] | Potency [2] | Potency [3] | Potency [4] | Potency [5] | Potency [8] | Potency [9] | Potency [10] | Potency [11] | Potency [12] | Potency [13] | activity change, positive = activation [14] -2.25% | Potency [15] | Potency [16] | Potency [17] | Potency [18]
active: Potency [6] 4.32 µM

C=C(C)C(=O)OCCOCC
inactive: Potency [1] | Potency [2] | Potency [3] | Potency [4] | Potency [20] | Potency [5] | Potency [9] | Potency [11] | Potency [12] | Potency [15] | Potency [16] | Potency [17] | Potency [18]

O=C1c2ccccc2S(=O)(=O)N1CCCCN1CCN(c2ncccn2)CC1
inactive: Potency [1] | Potency [2] | Potency [3] | Potency [4] | Potency [20] | Potency [5] | Potency [8] | Potency [9] | Potency [10] | Potency [11] | Potency [12] | Potency [15] | Potency [16] | Potency [17] | Potency [18]

CO[C@@H]1[C@H](OC(=O)/C=C/C=C/C=C/C=C/C(=O)O)CC[C@]2(CO2)[C@H]1[C@@]1(C)O[C@@H]1CC=C(C)C
inactive: Potency [1] | Potency [2] | Potency [3] | Potency [4] | Potency [19] | Potency [6] | Potency [7] | Potency [8] | Potency [10] | Potency [12] | Potency [13] | activity change, positive = activation [14] -16% | Potency [15] | Potency [17] | Potency [18]

CN1C[C@H]2c3ccccc3Oc3ccc(Cl)cc3[C@@H]2C1
inactive: Potency [1] | Potency [2] | Potency [3] | Potency [4] | Potency [20] | Potency [5] | Potency [6] | Potency [8] | Potency [9] | Potency [11] | Potency [12] | Potency [13] | activity change, positive = activation [14] -3.7% [at 42.5 µM] | Potency [15] | Potency [16] | Potency [17] | Potency [18]

CC(C)(C)OCC1CO1 (configuration not stated)
inactive: Potency [1] | Potency [2] | Potency [3] | Potency [4] | Potency [5] | Potency [8] | Potency [10] | Potency [11] | Potency [12] | Potency [15] | Potency [16] | Potency [17] | Potency [18]

CCOc1ccc(O)cc1
inactive: Potency [1] | Potency [2] | Potency [3] | Potency [20] | Potency [19] | Potency [5] | Potency [8] | Potency [11] | Potency [12] | Potency [15] | Potency [17] | Potency [18]

COc1cc(Cl)c(OC)cc1N
inactive: Potency [1] | Potency [2] | Potency [3] | Potency [4] | Potency [9] | Potency [11] | Potency [12] | Potency [15] | Potency [16] | Potency [17] | Potency [18]

Nc1ccc(S(=O)(=O)Nc2ccccc2)cc1
inactive: Potency [1] | Potency [2] | Potency [3] | Potency [20] | Potency [19] | Potency [5] | Potency [8] | Potency [10] | Potency [11] | Potency [12] | Potency [15] | Potency [16] | Potency [17] | Potency [18]

COc1cc2nc(N3CCN(C(=O)C4COc5ccccc5O4)CC3)nc(N)c2cc1OC (configuration not stated)
inactive: Potency [2] | Potency [3] | Potency [20] | Potency [19] | Potency [8] | Potency [10] | Potency [12] | Potency [15] | Potency [17] | Potency [18]
active: Potency [1] 29.8 µM | Potency [16] 21.3 µM
